In PubChem BioAssay (NCI):
This is part of a sample that, as a whole, favours compounds with a hit. Of some 83,000 tested, about 20% had one in any assay.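 Negative percent growth values reflect cell death: -40 means 40% of the cells present at the start died, and -100 means all died.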 Calls of active or inactive are those of the source. How the source made its calls: active means growth percent below 10; inactive means the rest.

system: SK-MEL-28 melanoma; test: NCI-60 one-dose screen, 48 h (100 = growth as untreated, 0 = no growth, -100 = all killed); conditions: 10 µM unless noted

| Compound | growth |
| --- | --- |
| C=C(C=O)[C@@H]1CC[C@]2(C)[C@H](CC=C3[C@H]4[C@@H](C)[C@H](C)CC[C@]4(C(=O)OC)CC[C@]32C)[C@@]1(C)CCC#N | -39.4% (active) |
| COc1ccc([C@@H]2c3[nH]c4ccccc4c3C[C@H]3C(=O)N(C4CCN(CC5CCCCC5)CC4)CC(=O)N23)c(OC)c1 | 89.1% (inactive) |
| c1ccc(C(c2nc3ncncc3[nH]2)N2CSc3nc4ncncc4n3C2)cc1 (stereo unspecified) | 98.4% (inactive) |
| CNCc1cccc2c1OCCCCCCC(C)(O)CC(C)(C)S(=O)(=O)c1ccc(cc1)-c1cnc(N)c(n1)C(=O)N2 (stereo unspecified) | 13.5% (inactive) |
| CS(=O)(=O)c1ncc(-c2ccccc2)cn1 | 98% (inactive) |
| CCOC(=O)c1c(N)c(C#N)cn1-c1cc(OC)c(OC)c(OC)c1 | 108% (inactive) |
| CCCCCc1ccc(S(=O)(=O)Nc2cc(-c3csc(NC(=O)CN4CCN(C)CC4)n3)ccc2OC)cc1 | -69.4% (active) |
| Cc1nc2ncc(-c3ccc4ncnc(NCc5ccccc5)c4c3)cc2[nH]1 | 63.1% (inactive) |
| Cc1ccc(S(=O)(=O)N(CC[C@@H]2C[C@H]2c2cc3ccccc3o2)S(=O)(=O)c2ccc(C)cc2)cc1 | 93.5% (inactive) |
| COC(=O)c1ccc(NC2=C/C(=N/S(=O)(=O)c3ccc(C(=O)O)cc3)c3ccccc3C2=O)cc1 | -32.6% (active) |
| O=C(CCn1c[n+](CC(=O)c2ccc(F)cc2)c2ccccc21)Nc1cccc2cccnc12 | 60.1% (inactive) |
| CC1(C)CC[C@]2(C(=O)O)CC[C@]3(C)C(=CC[C@@H]4[C@@]5(C)CC/C(=N\OCCC#N)C(C)(C)[C@@H]5CC[C@]43C)[C@@H]2C1 | 106% (inactive) |
| COc1ccc([C@@H]2[C@@H](O)C(=O)N2c2cc(OC)c(OC)c(OC)c2)cc1F | 68.6% (inactive) |
| CCOC(=O)c1c(Nc2ccccc2)nn2c(-c3ccccc3)ccnc12 | 101% (inactive) |
| Cc1cc(C)c2sc(=O)n(Cc3nnc(SCCC(=O)O)o3)c2n1 | 101% (inactive) |
| C=CCn1c(SCC(=O)Nc2ccc(C(=O)/C=C/c3cccc([N+](=O)[O-])c3)cc2)nnc1-c1c[nH]c2ccccc12 | 95.4% (inactive) |
| Cc1ccc(NC(=O)N[C@@H](Cc2cc(F)cc(F)c2)C(=O)NC2C(=O)N3C[C@H](O)C[C@H]3C(=O)N3CCCC[C@H]3C(=O)N[C@@H](CO)C(=O)N3C[C@H](C)C[C@H]3C(=O)O[C@H]2C)c(F)c1 (stereo partly specified) | 47.4% (inactive) |
| C#C[C@]1(O)CC[C@H]2[C@@H]3CC=C4c5sc(-c6ccc7c(c6)OCO7)nc5CC[C@]4(C)[C@H]3CC[C@@]21C | -39.7% (active) |

| Compound | growth |
| --- | --- |
| CCCCCc1ccc(S(=O)(=O)Nc2cccc(-c3csc(NC(=O)CN4CCN(C)CC4)n3)c2)cc1 | 89.4% (inactive) |
| CCCn1cnc2c(c1=N)C(c1ccc(F)cc1)c1sc3c(CC)cccc3c1O2 (stereo unspecified) | 40.4% (inactive) |
| O=C(NCCn1ccnc1)c1ccc(-c2nc3ccc4[nH]ncc4c3c3c2CCCC3)cc1 | 62.4% (inactive) |
| COc1cccc(O)c1/C=C(/C)c1ccc2c(OC)cccc2[o+]1 | 101% (inactive) |
| NS(=O)(=O)c1ccc(-n2cc(CN3CCCCC3)nn2)cc1 | 109% (inactive) |
| O=S(=O)(NCCNc1nccc(-n2cnc3ccccc32)n1)c1ccc(Cl)cc1 | 101% (inactive) |
| COC(=O)C1(C)CCC[C@]2(C)[C@H]3C[C@H]4C(C(C)C)=C[C@]3(CC[C@@H]12)[C@H]1[C@@H]4[C@@H](OC(=O)c2ccco2)CC[C@@H]1OC(=O)c1ccco1 (stereo partly specified) | 104% (inactive) |
| CCCn1cnc2c(c1=N)C(c1ccc(OC)cc1)c1sc3c(C)cccc3c1O2 (stereo unspecified) | 53.9% (inactive) |
| COc1cc(-c2nn(C(C)(C)C)cc2-c2ccnc(NCCCNS(=O)(=O)c3cccc(F)c3)n2)ccc1Cl | 91.6% (inactive) |
| CC1(C)CC[C@]2(CN)CC[C@]3(C)C(=CC[C@@H]4[C@@]5(C)CCCNC(C)(C)[C@@H]5CC[C@]43C)[C@H]2C1 | 103% (inactive) |
| NC(=O)c1cccc(C#CCNC[C@H]2C[C@@H](n3ccc4c(Cl)ncnc43)[C@H](O)[C@@H]2O)c1 | 102% (inactive) |
| NC(N)=Nc1ccc(Oc2cccc(Nc3cccc(C(F)(F)F)c3)c2)cn1 | 31.5% (inactive) |
| O=C(CSc1nc2ccccc2c(=O)n1-c1ccccc1)Nc1cccc(C(=O)/C=C/c2ccccc2)c1 | 102% (inactive) |
| COc1ccc(/C(N)=N/C(N)=N/c2nc3ccccc3s2)cc1 | 79.6% (inactive) |
| Cc1cccc(/C=C/C(=O)Nc2ncc(Cc3cccc(C)c3)s2)c1 | 49.8% (inactive) |
| COc1c(N2CC3CCCNC3C2)c(F)cc2c(=O)c(C(=O)N/N=C/c3ccc(Br)cc3)cn(C3CC3)c12 (stereo unspecified) | 86.2% (inactive) |
| O=C(c1ccc(O)cc1)[C@@H]1CN[C@@]2(C(=O)Nc3ccccc32)[C@H]1c1ccc(F)cc1 | 105% (inactive) |
| Nc1nc(Nc2ccccc2SSc2ccccc2Nc2nc(N)nc(-c3ccc4ccccc4c3)n2)nc(-c2ccc3ccccc3c2)n1 | 102% (inactive) |
